Article PMC12136788
In all, about 24,000 sequences were measured (“enrichment r”: median about 0.99, highest 2% from about 3.7 on). Not all results are given here.

T1: UNK ZnF1-3 (human, UniProt Q9C0B0 31-174)
T1 sequence: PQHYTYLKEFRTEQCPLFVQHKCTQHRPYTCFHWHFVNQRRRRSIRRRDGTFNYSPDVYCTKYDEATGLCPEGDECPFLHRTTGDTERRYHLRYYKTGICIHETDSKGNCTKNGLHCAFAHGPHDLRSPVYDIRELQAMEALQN

B1: chr14:102516957:102516958:+_ENSG00000197102_ENST00000360184|hu_mus|motif|central (ssRNA)
RNA: GGGAGUUCUACAGUCCGACGAUCCCAUCAACCCUUCCACACCGUUAAGGAUGAAUGAAGGUUAAAUAUUGGGAGUUUCCGGUUCCAGAAAGAGGACUGGAGAAAAGUCUAGCUUUACUCAGUGCACAGAACGGCAACUCCACGCAACAGAGGAUUGAGCAUCA
B2: chr18:67943652:67943653:+_ENSMUSG00000079614_ENSMUST00000025421|mus_hu|FALSE|FALSE (ssRNA)
RNA: GGGAGUUCUACAGUCCGACGAUCAGUUGUCCUUUUAACCCAGUGGCUCUGUCCUCGCAGUUUAUCAUUUGAUUCUCCUACUAUUUCUUCCCAUACAGCAGCUGUUCGGUCAAAAGAACAGGAAGCCAAAACCUGCCCAAAUUCCAACAGAGGAUUGAGCAUCA
B3: chrX:20185780:20185781:-_ENSG00000177189_ENST00000379565|hu_mus|motif|central (ssRNA)
RNA: GGGAGUUCUACAGUCCGACGAUCUUUGGUUAUAGUAAACAGGACAGCGCUGGCCUCUCGCUCUGAGAAAAACUUCUGUCGGAGAAUCUUAUCCAGCAAUUCACCUCCUUUCAUAAGUUCUGUUACUACAUACACAUAUUUUCCCAACAGAGGAUUGAGCAUCA
B4: chr11:77843920:77843921:+_ENSMUSG00000037791_ENSMUST00000049167|mus_hu|motif|central (ssRNA)
RNA: GGGAGUUCUACAGUCCGACGAUCUUUUUUAUAUACAGAAUACAGGAAAGUUUCUGUAAAGUCUAAAACAUUACAAUUACGGUGUACAUUGGUACUGGUUGUGGGGGUGGGAGGAGAGGAGGGAACCAGGGGCAGGAGGAAGAGCAACAGAGGAUUGAGCAUCA
B5: chr1:167252050:167252051:+_ENSMUSG00000040836_ENSMUST00000111450|mus_mus|motif|central (ssRNA)
RNA: GGGAGUUCUACAGUCCGACGAUCGGAUACCAUUGAAGACAAGAGCCACAUGGUGGCUUCCCUUUCACAUCCACCAUCUCGGGUCCUCCUGAUGCCCCAGCCACAUCUCCAUCUGCUUCUAACGUGUGCUUUCGAAGCCUCGUUCAACAGAGGAUUGAGCAUCA
B6: chr12:96259795:96259796:+_ENSG00000139343_ENST00000266735|hu_hu|FALSE|FALSE (ssRNA)
RNA: GGGAGUUCUACAGUCCGACGAUCAAGGACAUUAUUACACCUUAUUAAAACUUCACCCAGAUGUCCAGACAAAGCUCCAUCUAUGUAUUCUUCUGUAUUUGCAAGCUGCAUGUUCAUGUAGCCAUCUACAGAUACCAGAUAGCCCAACAGAGGAUUGAGCAUCA
B7: 171526625_171526745_1071_3pUTR_ENSG00000117523_ENST00000495585|human|control|control (ssRNA)
RNA: GGGAGUUCUACAGUCCGACGAUCAGGUUAUAGCUGCAGCUGAAGUAGAGGCUGGAACUGAAGCUGAGACUGAGGCUGAGGCUGAAACUGGAGCUAAGGGUGAGGCUGGAACUGGAGCUGAGGUUGAGGCCAGAACUGGAGCUACAACAGAGGAUUGAGCAUCA
B8: chr13:108516651:108516652:-_ENSMUSG00000032846_ENSMUST00000105097|mus_hu|motif|central (ssRNA)
RNA: GGGAGUUCUACAGUCCGACGAUCAUCAUGCGCCAUUAAGAAGGUCUCUCGGGCUUUGCUGAGGAACUCUAUAAACUCACGGUAGUGCCGAGGACUGAUGUGUGUGAGCCGUGAGUGCGUUGUGUUGAUGUAGGCCCCGAUCGUCAACAGAGGAUUGAGCAUCA
B9: 138058577_138059462_3783_3pUTR_ENSMUSG00000041642_ENSMUST00000075164|mouse|control|control (ssRNA)
RNA: GGGAGUUCUACAGUCCGACGAUCGGCCAGGGACUUGGUGAUGUUCUUGGUAGAGCUGUCCAAUGGGGGUCCUAGGCACUCCGCAGACACGGCCUUCAUCUGUGCGGAUAGCUUGGGCUCACCCUUGAACUUGAAGUCAUCGUGCAACAGAGGAUUGAGCAUCA
B10: chr12:39756943:39756944:-_ENSG00000139116_ENST00000544797|hu_mus|hu_hu_hu_mus_False|28_38 (ssRNA)
RNA: GGGAGUUCUACAGUCCGACGAUCGGUUUGGCUGUUACCCCCAAGGGAAUCCUGCAAGAGUCUUGUCAGCUUAGAGUCUCUGUAAGGGACAUGGGUGGCCCUCUUGCUCUUGUCUCCCAAGGCGCUGAUUACAUUCCCAAGAGCCAACAGAGGAUUGAGCAUCA
B11: chr2:73467608:73467609:+_ENSG00000135624_ENST00000258091|hu_mus|FALSE|FALSE (ssRNA)
RNA: GGGAGUUCUACAGUCCGACGAUCAUCCUGGGACUUGGCUAUGUCCACUAAAGUCUUUGCUGCAGGAUGGACAACAUCGAGGAGUUUCAGAAUUGUGGCCCCAUCAUUAGAUAUUGUUGCUUUGCCUCGGCCAUCCACAAUAAGCAACAGAGGAUUGAGCAUCA
B12: chr2:160604994:160604995:+_ENSG00000136536_ENST00000409591|hu_mus|motif|central (ssRNA)
RNA: GGGAGUUCUACAGUCCGACGAUCUCUUGAAGACUCAUCCCUUCCCUCUCGCCUCCUUCUCGAGAACAAAGGUGUGCAUCGGUUUCGGAGUGAAGAAGACAACCAUGGUCCUGAAUUUCUACCUUCUGAUUCUUGGUUAAAAUUCAACAGAGGAUUGAGCAUCA
B13: chr11:64571133:64571134:-_ENSG00000133895_ENST00000312049|hu_hu|motif|central (ssRNA)
RNA: GGGAGUUCUACAGUCCGACGAUCCUGAAAAAUAAAUCUAUGUACAAAACAGGAAGAGAUCAGGCUCUUGUCACCCACUCCGGACCCUCUGCAGAUUUCCUCCGGGAUGCUCCGAGAUGGGCUGGACCUCUGGGAGGUUCCCAGCAACAGAGGAUUGAGCAUCA
B14: chr10:93459826:93459827:-_ENSMUSG00000036099_ENSMUST00000119818|mus_mus|motif|central (ssRNA)
RNA: GGGAGUUCUACAGUCCGACGAUCUCCCCACACCAGCCAGGAGGACACAAUCCAGCACGUGGGAAACAUGAUGAGCAAACGGAUGAAGGCAAACAGCAGCGAGACAUCCCAAGUGUUCGGGGUUGCCAGGGAGCAGAGCGUUGGCAACAGAGGAUUGAGCAUCA
B15: chr9:95013113:95013114:-_ENSG00000196305_ENST00000443024|hu_hu|hu_hu_hu_mus_False|1_48 (ssRNA)
RNA: GGGAGUUCUACAGUCCGACGAUCCUCAGUCAGAAAGGGCGUGUAAGGGGCCAUCAGUCUGCACAGAGAAAGCAGGACACUGAACAGGGUUUCUAGGGCCAUGACACAGUCUUCCACCCCACUCUCACCCUUUAACCUUCUGCGCAACAGAGGAUUGAGCAUCA
B16: chr16:75661828:75661829:-_ENSG00000065427_ENST00000302445|hu_hu|FALSE|FALSE (ssRNA)
RNA: GGGAGUUCUACAGUCCGACGAUCUAUUAUUUUCUAGACAGAAGUGCCAACUGUUGUGCUUUCCAGUGUAUCAGUGGUUGCUACAUUCUCCUUCUUGUCUUCGGGUUUCAUGGCAGGAAACAGAAGUACUUCCUUGAUGUUGUUCAACAGAGGAUUGAGCAUCA
B17: chr11:29608675:29608676:+_ENSMUSG00000020458_ENSMUST00000102843|mus_mus|motif|central (ssRNA)
RNA: GGGAGUUCUACAGUCCGACGAUCCUCUGUAUCAGAAGGAAGUUUUUCCUCUGCUUCUUUCGUAAGUACUUUGGGUUUAACGGUGUUGCCCAUUUCUAUUUGAGAUUCCAAAGCAGAAACAUUUGGAAGCAAUAAGGGCACCUUCAACAGAGGAUUGAGCAUCA
B18: 136535675_136535795_2550_CDS_ENSMUSG00000030213_ENSMUST00000032335|mouse|control|control (ssRNA)
RNA: GGGAGUUCUACAGUCCGACGAUCCUGAGGCUGAGAGGUCACGGCAACGGGCACAUGCAGGAUCACUGGCAAGGGCUGCAGAGAGAUUGUAGGCUGAGGGGUCCCACUAGGCACCUGAGUAGUGGCAACUACGGUGGCUGUGCUCAACAGAGGAUUGAGCAUCA
B19: chr7:102952668:102952669:+_ENSG00000105819_ENST00000453466|hu_hu|motif|central (ssRNA)
RNA: GGGAGUUCUACAGUCCGACGAUCCUGUUUAAAAUCUGGUAGUUGCUUAAUGGGACCAACAGCAGCAAUAGCUGGACUCCGGUUAUAAAUGUAUUUGGUACAUACUUCUCGAAUUGUCUCAGCAUUCACAGCAUCAAUUCUUGCCAACAGAGGAUUGAGCAUCA
B20: chr2:120799606:120799607:+_ENSG00000115109_ENST00000263713|hu_hu|motif|central (ssRNA)
RNA: GGGAGUUCUACAGUCCGACGAUCGUACAUAAUCUGAUCAAACAACUCUUGUCCUUUGGCUUUUUUUGGCAAGUCCACACGGACAUCAGUACCAUCCAGAAGGGACACCCGACACGUGAUGAUGGACUUAGAAUCUCCAGCUGCCAACAGAGGAUUGAGCAUCA

What follows are binders tested against T1, UNK ZnF1-3 (assay: nsRBNS (natural sequence RNA bind-n-seq); RBNS binding buffer (assumed for nsRBNS): 25 mM Tris pH 7.5, 150 mM KCl, 3 mM MgCl2, 0.01% Triton X-100, 500 ug/ml BSA, 20 U/ml SUPERase-In, 4 C; UNK is unkempt and MSI1 is Musashi-1; names of the RNAs are library labels; protein concentration not given here; high values mean tight binding).

Binder | binding signal [enrichment R]
B1 | 1.11
B2 | 1.28
B3 | 0.794
B4 | 1.66
B5 | 0.721
B6 | 0.574
B7 | 2.07
B8 | 0.756
B9 | 0.657
B10 | 0.802
B11 | 0.992
B12 | 0.976
B13 | 0.877
B14 | 2.05
B15 | 0.937
B16 | 0.567
B17 | 0.539
B18 | 1.73
B19 | 1.15
B20 | 0.976
